S-ASM inh: Inhibitors of Secretory Acid Sphingomyelinase (S-ASM): qHTS | Potency, µM (highest dose often 57.5 µM), for inactives: top-dose activity change, negative = inhibition, hits mostly inhibitors | 0.006% of 340,000 active | Sphingomyelin phosphodiesterase (Homo sapiens), P17405 | AID 504937, 2011 | placental ASM, HMU-PC fluorogenic substrate, 60 min; also: potency is read from the fitted curve at half-maximal effect
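Human placenta-derived ASM preincubated with compound 10 min at room temperature, then reacted with 9 uM (final) fluorogenic HMU-PC substrate for 60 min at 37 C. Stop solution raises pH to 10; fluorescence read at Ex 386/Em 447 nm.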
pAkt inh: HTS Assay for Inhibitors of Akt Phophorylation: Primary Screen | Neuro2A IGF-stimulated pAkt S473 HTRF, 20 min; hits give low values | AID 651550, 2012 | 0.32% of 360,000 active | activity change, % for hits at 50 µM; in the data active = activity change below about -80%; inconclusive = mostly about -51% to -80%; also: % is scaled to controls: 0 for no effect and ±100 for the full control effect
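Single-point screen (50 µM final compound) in Neuro2A cells stimulated 20 min with 6 nM IGF at 37 deg C. After lysis, Ser473-phosphorylated Akt read by HTRF (ex 330 nm, em 615/665 nm) as the 665/615 ratio.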
Vif-APOBEC3G blk: qHTS for Inhibitors of Vif-A3G Interactions: qHTS; DNA dC->dU-editing enzyme APOBEC-3G (Homo sapiens), Q9HC16; HeLa A3G-eYFP + Vif (tagged APOBEC3G with the HIV-1 protein that degrades it), YFP fluorescence, overnight; Potency, µM (titrated, usually from 46.1 µM), for inactives: top-dose activity, negative = active, actives largely listed as inhibitors; 0.076% of 410,000 active; also: potency is read from the fitted curve at half-maximal effect; % is scaled to controls: 0 for no effect and ±100 for the full control effect; nearly all actives have a fitted effect of over 60% in size
Target sequence (Q9HC16 whole entry, looked up): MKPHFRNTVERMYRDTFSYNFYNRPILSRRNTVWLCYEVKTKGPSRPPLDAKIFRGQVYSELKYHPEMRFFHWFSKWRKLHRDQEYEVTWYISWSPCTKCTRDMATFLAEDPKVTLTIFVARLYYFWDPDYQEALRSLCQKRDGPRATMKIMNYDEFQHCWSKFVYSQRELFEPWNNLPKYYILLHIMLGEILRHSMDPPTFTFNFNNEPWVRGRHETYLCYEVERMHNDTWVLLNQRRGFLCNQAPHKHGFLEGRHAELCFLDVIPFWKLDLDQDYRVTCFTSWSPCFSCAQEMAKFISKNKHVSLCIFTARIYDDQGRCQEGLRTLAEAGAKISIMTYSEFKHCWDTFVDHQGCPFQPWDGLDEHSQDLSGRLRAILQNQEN
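Read-out is eYFP fluorescence (Ex 488/Em 500-530) from Vif-expressing HeLa A3G-eYFP cells; more signal means A3G escaped Vif-mediated degradation. Cells plated overnight, compound pinned in, incubated overnight at 37 deg C.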
TSG101-PTAP inh: qHTS Assay for Iinhibitors of HIV-1 Budding by Blocking the Interaction of PTAP/TSG101; Potency, µM (top dose mostly 115 µM), inactives show top-dose activity change, negative = inhibition, usual class: inhibitors; 340,000 tested, under 10 active; Fluorescence polarization, FITC-PTAP peptide / Tsg101 binding; active = well fitted inhibition curve with a large enough effect in the main read-out, with a control signal flat, not every such curve was filed as active; inconclusive = small, poorly fitted or top-dose-only effect, or effect the other way, or a change in a side signal; inactive = no such curve, though single readings can be large or run the other way; also: potency is read from the fitted curve at half-maximal effect; % of control where 0% means no effect
Target sequence (Q99816 whole entry, looked up): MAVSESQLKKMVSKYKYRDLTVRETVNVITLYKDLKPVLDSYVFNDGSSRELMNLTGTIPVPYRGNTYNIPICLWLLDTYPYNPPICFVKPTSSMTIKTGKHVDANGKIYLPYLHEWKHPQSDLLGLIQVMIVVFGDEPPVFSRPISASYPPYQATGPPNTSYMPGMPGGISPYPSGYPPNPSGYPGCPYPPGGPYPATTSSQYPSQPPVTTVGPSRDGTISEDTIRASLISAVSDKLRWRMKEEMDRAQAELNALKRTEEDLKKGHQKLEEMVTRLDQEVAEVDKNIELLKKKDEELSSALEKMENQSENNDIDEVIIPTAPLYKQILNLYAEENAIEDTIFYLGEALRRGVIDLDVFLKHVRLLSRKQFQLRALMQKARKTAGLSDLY
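Fluorescence polarization binding of Tsg101 binding domain (10 uM final) to FITC-labeled PTAP peptide (50 nM final) in HEPES pH 7.5 buffer with NaCl, Tween 20, EDTA, TCEP. Compounds added before peptide; binding 20 min at RT.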
Vif-APOBEC3F blk: qHTS for Inhibitors of Vif-A3F Interactions: qHTS | HeLa A3F-eYFP + Vif (tagged APOBEC3F with the HIV-1 protein that degrades it), YFP fluorescence increase | 0.2% of 390,000 active | Potency, µM (titrated, usually from 46.1 µM), inactives show at the top dose activity, negative = active; also: potency is read from the fitted curve at half-maximal effect; % of control where 0% means no effect; nearly all actives have a fitted effect of over 65% in size
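HeLa cells stably expressing A3F-eYFP plus Vif, plated and incubated overnight at 37 deg C, then exposed to compounds overnight at 37 deg C. Blocked degradation read as raised yellow fluorescence (Ex 488/Em 500-530).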
ALOX12 inh: Primary qHTS assay for inhibitors of human arachidonate 12S-lipoxygenase (ALOX12): Round 2; Potency, µM (series often up to 108 µM), for inactives: top-dose activity change, negative = inhibition, usual class: inhibitors; AID 1671190, 2021; purified 12hLO, xylenol orange hydroperoxide absorbance; Polyunsaturated fatty acid lipoxygenase ALOX12 (Homo sapiens), P18054; 1.1% of 580,000 active; also: potency is read from the fitted curve at half-maximal effect; % is scaled to controls: 0 for no effect and ±100 for the full control effect
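Purified human 12hLO (150 nM final) in 25 mM Hepes, 0.01% Triton X-100, pH 7.0 was preincubated 15 min at room temperature with compound. Then 40 uM arachidonic acid was added, 30 min. Hydroperoxide was read by Fe-XO absorbance ratio 573/405 nm.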
Starred values were filed as active, the others as inactive; i = inactive; u = inconclusive; x = no result given; ! = not confirmed by another sample; [ ] = dose if it differs, or a comment. The list is not random: actives were taken first. Their share in the collection is about 1.4%. Unless noted, calls follow the shape of the dose curve; as a rule, active = well fitted curve in the direction sought with a large enough effect; inconclusive = small, poorly fitted or top-dose-only effect, or another doubt; inactive = no such curve, though single readings can be large; an effect the other way counts as inactive or inconclusive.

SMILES | S-ASM inh | pAkt inh | Vif-APOBEC3G blk | TSG101-PTAP inh | Vif-APOBEC3F blk | ALOX12 inh
COc1cc(OC)cc(C(=O)NC(=S)NNC(=O)c2cnccn2)c1 | -2% | i | -3% | -1% | -5% | 50µM*
Cc1cc(NC(=O)CSc2nc3c(c(-c4cccnc4)c2C#N)CCC3)no1 | 0% | -102%* | 0% | -3% | -10% | u
Clc1ccccc1Nc1nc(NCc2ccccc2)nc2ccsc12 | x | i | -4% | x | x | u
CCOCCn1c(SCc2ccccc2Cl)nc2c1c(=O)[nH]c(=O)n2C | x | x | x | x | x | 21%
CCc1nc2c(c(-c3ccc(Cl)cc3)n1)CCN(C(=O)c1ccccc1)CC2 | x | x | x | x | x | 2%
N#C/C(=C/c1ccccc1OCc1ccccc1C#N)c1ccc(Cl)cc1 | x | x | x | x | x | 12%
C=CCNC(=O)NC(=O)CN(C)CCCOc1ccccc1 | x | x | x | x | x | 9%
Cc1cc(=O)oc2ccc(OCC(=O)Nc3ccc4c(c3)OCCO4)cc12 | x | x | x | x | x | 5%
CC(C)Cn1c(N)c(C(=O)COC(=O)c2cc(-c3ccco3)nc3ccccc23)c(=O)n(C)c1=O | 372% | i | -13% | -5% | u | u
Cc1ccsc1CN(CC1CCCO1)C(=O)COc1ccc(Cl)cc1Cl (stereo not drawn) | x | x | x | x | x | 10%
Cc1ccc(CNC(=O)c2ccc(CSCc3cccc(C)c3)o2)cc1 | x | x | 0% | x | 4% | u
O=S(=O)(O)CC(O)CNC(CO)(CO)CO (stereo not drawn) | x | x | x | x | x | 1%
Cc1ccc(C(=O)NC(=S)Nc2ccc3c(c2)OCCO3)c(C)c1 | 15% | x | 0% | 0% | 1% | 13µM*
COc1ccc(-n2ncc3c(NCC(C)C)ncnc32)cc1 | 2% | i | -7% | -1% | -27% | 6.3µM*
CC1(C)Cc2c(sc3c2c(=O)n(CCCO)c(=O)n3CCc2ccccc2)CO1 | x | x | x | x | x | 53%
CC1(CCc2ccccc2)NC(=S)N(c2ccccc2)N1 (stereo not drawn) | 1% | i | -7% | -2% | -9% | 1µM*
Fc1ccc(Br)cc1/C=N/Nc1c(Cl)cc(Cl)cc1Cl | x | x | x | x | x | 18µM*
COc1cc(C2C(C#N)=C(N)N(Nc3ccccc3)C3=C2C(=O)CC(C)(C)C3)ccc1OCc1cccc(F)c1 (stereo not drawn) | 153% | -92%* | -7% | 0% | 1% | -21%
Cc1ccc(C(C)NC(=O)c2cccnc2)c(C)c1 (stereo not drawn) | x | x | x | x | x | 18%
CC[C@]12c3[nH]c4ccc(Cl)cc4c3CCN1C(=O)[C@@H](CC(=O)NCC13CC4CC(CC(C4)C1)C3)C[C@@H]2C(=O)N1CCN(C(=O)C2CC2)CC1 | -11% | i | -7% | -1% | -8% | 40µM*
CCN(CC)C(=S)SSC(=S)N(CC)CC | 0% | i | -10% | 2% | 8% | 1.1µM*!
CN1c2cc(C(=O)NCc3ccc(Cl)cc3)ccc2C(=O)N2CCCCCC21 (stereo not drawn) | x | x | x | x | x | 10%
CCCCn1c(NC(=O)c2ccco2)c(S(=O)(=O)c2ccc(C)cc2)c2nc3ccccc3nc21 | i | i | u | 2% | 25µM* | u
O=C(NCc1ccc2c(c1)OCO2)c1ccccc1 | -5% | i | -7% | 1% | -8% | -17%
CC(=O)Nc1ccc(Sc2ccccc2C(=O)Nc2ccc(F)cc2)cn1 | -2% | i | -1% | 0% | -27% | -18%
SMILES | S-ASM inh | pAkt inh | Vif-APOBEC3G blk | TSG101-PTAP inh | Vif-APOBEC3F blk | ALOX12 inh
COc1ccc(NC(=O)/C(C#N)=C\c2ccc(N3CCOCC3)o2)cc1 | u | i | 15% | u | u | -28%
S=C(NCCc1ccccc1)NCCc1ccccc1 | -1% | i | -5% | 0% | -6% | 50µM*
COCCSc1nc2c(c(=O)[nH]c(=O)n2C)n1CCCc1ccccc1 | -1% | i | 1% | -7% | 3% | 28µM*!
O=C1CCCN1CC(O)CS(=O)(=O)c1ccc(Cl)cc1 (stereo not drawn) | 4% | i | -1% | -1% | 0% | 0%
Cn1cc(C(=O)Nc2cccc(F)c2)cn1 | 0% | -122%* | -2% | -10% | 7% | -24%
COc1ccccc1Nc1ccc2c(O)cc(S(=O)(=O)O)cc2c1 | 21% | i | -3% | -6% | -22% | 10µM*
Cc1ccc(C(=O)/C=C/c2ccc(-c3ccc(Cl)c(Cl)c3)o2)cc1 | x | x | x | x | x | -81%
Oc1cc2ccccc2cc1-c1n[nH]c(=S)n1Cc1ccco1 | 218% | i | 0% | -5% | 4% | 40µM*
Cc1c(C(=O)NCc2ccc3c(c2)OCO3)oc2ccc(S(=O)(=O)N3CCCCCC3)cc12 | -1% | -112%* | 1% | 1% | -6% | -6%
O=C(Cc1cccs1)NC1CCN(c2cc(C(F)(F)F)ncn2)CC1 | x | x | x | x | x | 2%
CCc1cc(C(c2ccc(OC)c(OC)c2)N2CCN(CC)CC2)c(NC(=O)c2ccco2)s1 (stereo not drawn) | x | x | x | x | x | 16µM*
O=C(NC1CCCc2ccccc21)C1CCC1 (stereo not drawn) | x | x | x | x | x | -3%
CC(C)c1nc2c(c(-c3ccc(O)cc3)n1)CN(C(=O)c1ccccc1Cl)CC2 | x | x | x | x | x | 1%
S=C(NCCCCc1ccccc1)Nc1cccc(Cl)c1Cl | x | x | x | x | x | 25µM*
O=C(c1sccc1-c1ccccc1)N1CCN(S(=O)(=O)c2cccc(F)c2)CC1 | x | x | x | x | x | -13%
Cc1c(-c2ccccc2F)[nH]c2ccc(CNC(=O)C3CCNC3)cc12 (stereo not drawn) | x | x | x | x | x | 1%
CCc1ccc(-c2cc(C(=O)NCc3ccco3)c3ccccc3n2)cc1 | x | x | x | x | x | 14µM*
Cc1cccc(CNc2ccccc2C(N)=O)c1 | x | x | x | x | x | -36%
O=C(OCc1noc(-c2ccco2)n1)c1cc(Br)c[nH]1 | x | x | x | x | x | 25µM*
